# Results taken from PubChem BioAssay (NCI).
# The panel holds about 79,000 compounds, 15% with a hit somewhere; the sample as a whole holds those more often. Unmarked numbers belong to inactive results. Calls of active or inactive are those of the source. No stated cut-off is given here; in the data, active means growth inhibition above about 70%; inactive means the rest.
# Columns and labels:
# [1] = NCI Yeast Anticancer Drug Screen. Data for the wt1 strain (AID 149);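 further: 0% = growth of vehicle-treated wt1 cultures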; details: S. cerevisiae wt1 strain (SPY 50644) growth inhibition, stronger effect = higher value
# How it was run: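 wt1 yeast, compound-treated; % growth inhibition vs vehicle control.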
# [2] = NCI Yeast Anticancer Drug Screen. Data for the rad50EPP+ strain (AID 151);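 further: 0% = growth of vehicle-treated control cultures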; details: S. cerevisiae rad50 mutant strain, stronger effect = higher value
# How it was run: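 rad50EPP+ yeast treated with test compounds. Readout: growth vs vehicle control.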
# [3] = NCI Yeast Anticancer Drug Screen. Data for the mgt1 strain (AID 153); details: S. cerevisiae mgt1 mutant growth inhibition, stronger effect = higher value
# How it was run: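 Growth inhibition relative to vehicle controls was scored for the mgt1 yeast strain after compound exposure.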
# [4] = NCI Yeast Anticancer Drug Screen. Data for the rad50 strain (AID 155);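 further: 0% = growth of vehicle-only cultures of the same strain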; details: S. cerevisiae rad50 strain growth inhibition, stronger effect = higher value
# How it was run: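 Genetically altered yeast (DNA repair pathway); compound treatment; growth inhibition vs vehicle ctrl.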
# [5] = NCI Yeast Anticancer Drug Screen. Data for the mec2-1 strain (AID 157); details: S. cerevisiae mec2-1 strain, stronger effect = higher value
# How it was run: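 Growth inhibition is read against vehicle-treated controls after compound exposure of the mec2-1 yeast strain, which is defective in DNA damage repair or cell cycle control.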
# [6] = NCI Yeast Anticancer Drug Screen. Data for the sgs1 mgt1 strain (AID 161);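 further: 0% = growth of cultures given vehicle only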; details: S. cerevisiae sgs1 mgt1 strain, stronger effect = higher value
# How it was run: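 Yeast cells carrying a defined DNA-repair defect were exposed to test compounds. Growth inhibition was measured relative to vehicle-treated controls.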
# [7] = NCI Yeast Anticancer Drug Screen. Data for the CLN2oe strain (AID 163);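 further: 0% = growth of vehicle-only control cultures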; details: S. cerevisiae CLN2oe strain, stronger effect = higher value
# How it was run: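 Compound-treated yeast; growth vs vehicle ctrl = % inhibition. Genetically altered strain (cell-cycle control).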
# [8] = NCI Yeast Anticancer Drug Screen. Data for the cln2 rad14 strain (AID 165);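 further: 0% = growth equal to vehicle treated cultures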; details: S. cerevisiae cln2 rad14 strain, stronger effect = higher value
# How it was run: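 Growth inhibition, relative to vehicle-treated controls, is the read-out. The test organism is a yeast strain with defined genetic alterations, cln2 rad14.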
# [9] = NCI Yeast Anticancer Drug Screen. Data for the bub3 strain (AID 167); details: S. cerevisiae bub3 mutant strain, stronger effect = higher value
# How it was run: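 Yeast carrying a defined mutation is treated with each compound, and growth is compared with that of vehicle-exposed cells to give inhibition.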
# [10] = NCI Yeast Anticancer Drug Screen. Data for the wt2 strain (AID 169);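 further: 0% = growth of vehicle-treated yeast cultures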; details: S. cerevisiae wt2 strain growth inhibition, stronger effect = higher value
# How it was run: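 Compound exposure of yeast; growth compared with vehicle controls; inhibition reported.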
# [11] = NCI Yeast Anticancer Drug Screen. Data for the mlh1 strain (AID 171);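 further: 0% = growth of vehicle-treated control cultures of the same strain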; details: S. cerevisiae mlh1 strain growth inhibition, stronger effect = higher value
# How it was run: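 Compounds are applied to a genetically altered yeast strain, and its growth is compared with that of vehicle-treated cultures to give percent inhibition.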
# [12] = NCI Yeast Anticancer Drug Screen. Data for the sgs1 strain (AID 173);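 further: 0% = growth of vehicle-only control cultures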; details: S. cerevisiae sgs1 mutant, stronger effect = higher value
# How it was run: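 Compounds applied to genetically altered yeast; growth compared with vehicle-treated cultures to give % inhibition.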
# [13] = NCI Yeast Anticancer Drug Screen. Data for the mlh1 rad18 strain (AID 175); details: S. cerevisiae mlh1 rad18 strain growth inhibition, stronger effect = higher value
# How it was run: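 Cells of a genetically altered yeast strain, deficient in DNA damage repair, were treated with compound. Their growth was then compared with that of vehicle-treated cultures to give inhibition.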
# [14] = NCI Yeast Anticancer Drug Screen. Data for the rad18 strain (AID 177); details: S. cerevisiae rad18 mutant growth inhibition, stronger effect = higher value
# How it was run: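 Compounds are applied to a repair-deficient yeast strain, and growth is compared with that of vehicle-treated cultures to give percent inhibition.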
# [15] = NCI Yeast Anticancer Drug Screen. Data for the rad14 strain (AID 159);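 further: 0% = growth of vehicle-treated control cultures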; details: S. cerevisiae rad14 strain growth inhibition, stronger effect = higher value
# How it was run: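 Test compounds were applied to a repair-deficient yeast strain. Its growth was then compared with that of cultures given vehicle alone, and inhibition was expressed relative to those controls.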
# [16] = at 5.0 µM (retest, dose inferred, filed as 0.5)
# [17] = at 50.0 µM (retest, dose inferred, filed as 5.0)
smiles,measurement,setting,value
N=c1oc2ccccc2cc1-c1nc2ccccc2[nH]1,growth inhibition,[1]; at 1.2 µM,1%
same,growth inhibition,[1]; at 3.7 µM,9%
same,growth inhibition,[1]; at 11.0 µM,15%
same,growth inhibition,[1]; at 33.0 µM,28%
same,growth inhibition,[1]; at 100.0 µM,45%
same,growth inhibition,[2]; at 1.2 µM,30%
same,growth inhibition,[2]; at 3.7 µM,48%
same,growth inhibition,[2]; at 11.0 µM,58%
same,growth inhibition,[2]; at 33.0 µM,85% (active)
same,growth inhibition,[2]; at 100.0 µM,91% (active)
same,growth inhibition,[3]; at 1.2 µM,13%
same,growth inhibition,[3]; at 3.7 µM,11%
same,growth inhibition,[3]; at 11.0 µM,24%
same,growth inhibition,[3]; at 33.0 µM,43%
same,growth inhibition,[3]; at 100.0 µM,79% (active)
same,growth inhibition,[4]; at 1.2 µM,15%
same,growth inhibition,[4]; at 3.7 µM,18%
same,growth inhibition,[4]; [16],7%
same,growth inhibition,[4]; at 11.0 µM,31%
same,growth inhibition,[4]; at 33.0 µM,64%
same,growth inhibition,[4]; [17],85% (active)
same,growth inhibition,[4]; at 50.0 µM,70%
same,growth inhibition,[4]; at 100.0 µM,88% (active)
same,growth inhibition,[5]; at 1.2 µM,-6%
same,growth inhibition,[5]; at 3.7 µM,10%
same,growth inhibition,[5]; [16],2%
same,growth inhibition,[5]; at 11.0 µM,11%
same,growth inhibition,[5]; at 33.0 µM,26%
same,growth inhibition,[5]; [17],66%
same,growth inhibition,[5]; at 50.0 µM,31.8%
same,growth inhibition,[5]; at 100.0 µM,62%
same,growth inhibition,[6]; [16],13%
same,growth inhibition,[6]; [17],62%
same,growth inhibition,[6]; at 50.0 µM,47.8%
same,growth inhibition,[7]; at 1.2 µM,6%
same,growth inhibition,[7]; at 3.7 µM,-21%
same,growth inhibition,[7]; at 11.0 µM,12%
same,growth inhibition,[7]; at 33.0 µM,25%
same,growth inhibition,[7]; at 100.0 µM,47%
same,growth inhibition,[8]; [16],5%
same,growth inhibition,[8]; [17],27%
same,growth inhibition,[8]; at 50.0 µM,28.3%
same,growth inhibition,[9]; at 1.2 µM,-13%
same,growth inhibition,[9]; at 3.7 µM,-12%
same,growth inhibition,[9]; [16],23%
same,growth inhibition,[9]; at 11.0 µM,-3%
same,growth inhibition,[9]; at 33.0 µM,9%
same,growth inhibition,[9]; [17],56%
same,growth inhibition,[9]; at 50.0 µM,33.8%
same,growth inhibition,[9]; at 100.0 µM,57%
same,growth inhibition,[10]; at 1.2 µM,-31%
same,growth inhibition,[10]; at 3.7 µM,-29%
same,growth inhibition,[10]; at 11.0 µM,-13%
same,growth inhibition,[10]; at 33.0 µM,47%
same,growth inhibition,[10]; at 100.0 µM,80% (active)
same,growth inhibition,[11]; at 1.2 µM,0%
same,growth inhibition,[11]; at 3.7 µM,3%
same,growth inhibition,[11]; at 11.0 µM,17%
same,growth inhibition,[11]; at 33.0 µM,42%
same,growth inhibition,[11]; at 100.0 µM,82% (active)
same,growth inhibition,[12]; at 1.2 µM,15%
same,growth inhibition,[12]; at 3.7 µM,28%
same,growth inhibition,[12]; at 11.0 µM,41%
same,growth inhibition,[12]; at 33.0 µM,59%
same,growth inhibition,[12]; at 100.0 µM,82% (active)
same,growth inhibition,[13]; [16],6%
same,growth inhibition,[13]; [17],84% (active)
same,growth inhibition,[13]; at 50.0 µM,16.6%
same,growth inhibition,[14]; at 1.2 µM,2%
same,growth inhibition,[14]; at 3.7 µM,5%
same,growth inhibition,[14]; at 11.0 µM,14%
same,growth inhibition,[14]; at 33.0 µM,27%
same,growth inhibition,[14]; at 100.0 µM,71% (active)
Cc1ccnc(NS(=O)(=O)c2ccc(Nc3c4ccccc4nc4ccccc34)cc2)n1,growth inhibition,[1]; at 1.2 µM,14%
same,growth inhibition,[1]; at 3.7 µM,20%
same,growth inhibition,[1]; at 11.0 µM,21%
same,growth inhibition,[1]; at 33.0 µM,48%
same,growth inhibition,[1]; at 100.0 µM,76% (active)
same,growth inhibition,[2]; at 1.2 µM,30%
same,growth inhibition,[2]; at 3.7 µM,41%
same,growth inhibition,[2]; at 11.0 µM,64%
same,growth inhibition,[2]; at 33.0 µM,73% (active)
same,growth inhibition,[2]; at 100.0 µM,74% (active)
same,growth inhibition,[3]; at 1.2 µM,37%
same,growth inhibition,[3]; at 3.7 µM,33%
same,growth inhibition,[3]; at 11.0 µM,54%
same,growth inhibition,[3]; at 33.0 µM,66%
same,growth inhibition,[3]; at 100.0 µM,84% (active)
same,growth inhibition,[4]; at 1.2 µM,50%
same,growth inhibition,[4]; at 3.7 µM,79% (active)
same,growth inhibition,[4]; [16],77% (active)
same,growth inhibition,[4]; at 11.0 µM,90% (active)
same,growth inhibition,[4]; at 33.0 µM,91% (active)
same,growth inhibition,[4]; [17],90% (active)
same,growth inhibition,[4]; at 50.0 µM,84.8% (active)
same,growth inhibition,[4]; at 100.0 µM,88% (active)
same,growth inhibition,[5]; at 1.2 µM,18%
same,growth inhibition,[5]; at 3.7 µM,32%
same,growth inhibition,[5]; [16],15%
same,growth inhibition,[5]; at 11.0 µM,45%
same,growth inhibition,[5]; at 33.0 µM,76% (active)
same,growth inhibition,[5]; [17],77% (active)
same,growth inhibition,[5]; at 50.0 µM,71.2% (active)
same,growth inhibition,[5]; at 100.0 µM,83% (active)
same,growth inhibition,[15]; at 1.2 µM,10%
same,growth inhibition,[15]; at 3.7 µM,10%
same,growth inhibition,[15]; at 11.0 µM,26%
same,growth inhibition,[15]; at 33.0 µM,58%
same,growth inhibition,[15]; at 100.0 µM,81% (active)
same,growth inhibition,[6]; [16],14%
same,growth inhibition,[6]; [17],74% (active)
same,growth inhibition,[6]; at 50.0 µM,77.6% (active)
same,growth inhibition,[8]; [16],17%
same,growth inhibition,[8]; [17],35%
same,growth inhibition,[8]; at 50.0 µM,35.5%
same,growth inhibition,[9]; at 1.2 µM,-12%
same,growth inhibition,[9]; at 3.7 µM,-21%
same,growth inhibition,[9]; [16],26%
same,growth inhibition,[9]; at 11.0 µM,-20%
same,growth inhibition,[9]; at 33.0 µM,30%
same,growth inhibition,[9]; [17],44%
same,growth inhibition,[9]; at 50.0 µM,76.2% (active)
same,growth inhibition,[9]; at 100.0 µM,63%
same,growth inhibition,[10]; at 1.2 µM,-10%
same,growth inhibition,[10]; at 3.7 µM,-18%
same,growth inhibition,[10]; at 11.0 µM,-3%
same,growth inhibition,[10]; at 33.0 µM,44%
same,growth inhibition,[10]; at 100.0 µM,74% (active)
same,growth inhibition,[12]; at 1.2 µM,24%
same,growth inhibition,[12]; at 3.7 µM,26%
same,growth inhibition,[12]; at 11.0 µM,43%
same,growth inhibition,[12]; at 33.0 µM,69%
same,growth inhibition,[12]; at 100.0 µM,86% (active)
